Consider 42 sequences from publication PMC7819943, “Rice protein-binding microarrays: a tool to detect cis-acting elements near promoter regions in rice”.

Over roughly 35,000 sequences, “fluorescence intensity (a.u.)” has its median near 10,000; the highest 2% begin near 52,000. The entries come from a sample that favours the highest values as a whole.

The assay addresses T1, OsWOX13 (Oryza sativa, UniProt Q5QMM3 1-267).
T1 sequence: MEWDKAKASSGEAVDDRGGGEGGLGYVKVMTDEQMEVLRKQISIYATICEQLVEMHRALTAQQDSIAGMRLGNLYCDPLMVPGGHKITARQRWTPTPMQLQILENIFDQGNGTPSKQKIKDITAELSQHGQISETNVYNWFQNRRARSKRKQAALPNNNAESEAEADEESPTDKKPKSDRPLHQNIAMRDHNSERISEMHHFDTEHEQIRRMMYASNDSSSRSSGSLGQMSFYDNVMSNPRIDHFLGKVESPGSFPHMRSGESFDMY
Kind of assay: protein-binding microarray (RPBM); PBS, 2% BSA, 51.3 ng/ul salmon testes DNA, 50 uM zinc acetate, 200 nM TF, 25 C, 1 h; high values mean tight binding. As to conditions: protein: recombinant; tags: N-terminal polyhistidine and DsRed monomer fusion (pET32a); label: CyDye5-dUTP incorporated in the synthesized complementary strand; 3' TTTTT single-stranded linker to array surface; dsDNA, one strand shown. In a few lines:
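Binding signal is defined as the fluorescence intensity of each feature in arbitrary units, read on an Axon 4000B scanner. Transcription factors with N-terminal polyhistidine and DsRed fusions came from E. coli BL21-CodonPlus and were purified on Ni–NTA. They were incubated at 200 nM for 1 h at 25 °C on a custom Agilent array that had been made double-stranded with Cy5-dUTP, with 50 µM zinc acetate present, and the array was washed.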
“TTGGTGTAATTGACATGCGGGCCCACAATTTTATTATTTTCGGAGTCACCTAGTGCAG”: the binding signal is 23800 fluorescence intensity (a.u.). As for “ATTGATAACGGCAGACTAACTGATACGACAGAGATGGTCACGGAGTCACCTAGTGCAG”, the binding signal was 7620 fluorescence intensity (a.u.). The same measure for “CCGGATTGCTGGATCATTTTCTTCTCGGCCCATTGGACTCCGGAGTCACCTAGTGCAG”: 3410 fluorescence intensity (a.u.).

Consider “ATGATTACTAAAACTGTACTTAAAGGCAATGGTTTCTGTACGGAGTCACCTAGTGCAG”, for which the binding signal was 13900 fluorescence intensity (a.u.). The same measure for “CATTGATTGGATCGTACGCTTGTGTTGCATGACCAATGATCGGAGTCACCTAGTGCAG”: 44200 fluorescence intensity (a.u.); for “AATCCATGATTATCACATATTTACTGTAGAACTACATTGTCGGAGTCACCTAGTGCAG”: 11200 fluorescence intensity (a.u.).

“TTAAATATAGTTAATTAAACTAGCTAGCTCCTCCGATCCTCGGAGTCACCTAGTGCAG”: the binding signal is 12800 fluorescence intensity (a.u.). The same measure for “CTCTCTCCTTGGCCTCTTCCTCCCTGGTCGGTAGCGCAGCCGGAGTCACCTAGTGCAG”: 59600 fluorescence intensity (a.u.). Under “CAAAATTGGCTCCTCACCCTTGTGCAGATGCAGCCTTCTTCGGAGTCACCTAGTGCAG” stands 13700 fluorescence intensity (a.u.). The same measure for “GTAGGATTGGATGGATATAGGAGCCTGCCTTGCCTTCCTCCGGAGTCACCTAGTGCAG”: 6030 fluorescence intensity (a.u.); for “CTTTGTAGACTGACAGTGATAGTATTGTACTGCTATACGTCGGAGTCACCTAGTGCAG”: 9250 fluorescence intensity (a.u.); for “TGGGCGGTTAATTTGACTTCGATGTTCAGTACCTTGTGGGCGGAGTCACCTAGTGCAG”: 4180 fluorescence intensity (a.u.). For the sequence “CTAGTAATAACACTGACATCAATTAGCAATTTAGCATCCGCGGAGTCACCTAGTGCAG”, the binding signal is 13200 fluorescence intensity (a.u.). With “CTTGGCTGAAACAAATCAATTAACATCACAAACAGGAGAACGGAGTCACCTAGTGCAG”, the binding signal was 11300 fluorescence intensity (a.u.). For the sequence “ACATTAATGATTAGAGACTATATTGTCTCTAACTGTTGTACGGAGTCACCTAGTGCAG”, the binding signal was 39900 fluorescence intensity (a.u.). The same measure for “ACATCATTGACATAATATGATTTAACAACAAACAATTTAGCGGAGTCACCTAGTGCAG”: 34800 fluorescence intensity (a.u.); for “CTTAATTAATATAATCGGCAGGAGCTCACTGTTTGTTAACCGGAGTCACCTAGTGCAG”: 52800 fluorescence intensity (a.u.); for “TCATAACTATTTTAATTGACATACAAACAATGAGGCGGCACGGAGTCACCTAGTGCAG”: 58300 fluorescence intensity (a.u.).

Take “TGCTAAAATTTTGACAATATTGTTAACTTGCTCTAGTTTACGGAGTCACCTAGTGCAG”: the binding signal is 6920 fluorescence intensity (a.u.). Consider “TAATGCTTAATTAATCTCAATATAATCGCGTGCTTTGTTTCGGAGTCACCTAGTGCAG”, for which the binding signal is 7810 fluorescence intensity (a.u.). In the case of “TCGTAAATTAATTATTAATAATATACTAATGGTATCCCCACGGAGTCACCTAGTGCAG”, the binding signal is 53900 fluorescence intensity (a.u.). In the case of “GTTAATGATTAATTAGAGCATTTGTTGTCTCAACTATTGTCGGAGTCACCTAGTGCAG”, the binding signal was 58600 fluorescence intensity (a.u.). As to “TTCGGTTTTATTTTAATTGACATTTTGGACAATGATACGGCGGAGTCACCTAGTGCAG”, the binding signal was 27900 fluorescence intensity (a.u.). With “AAAATATAATCAAAATAATTTACTTATCCATGTAATCATACGGAGTCACCTAGTGCAG”, the binding signal is 3770 fluorescence intensity (a.u.). Take “AAACAAATGATTTTATTCATTTACTCATTCATCATATCACCGGAGTCACCTAGTGCAG”: the binding signal is 10300 fluorescence intensity (a.u.). Under “AATAATCATACTAATTATATAAGTATATACTAAATATTATCGGAGTCACCTAGTGCAG” stands 7370 fluorescence intensity (a.u.); under “TCATCGTGGTATTAATTATTTAATAATTATAAATATATTTCGGAGTCACCTAGTGCAG”, 10200 fluorescence intensity (a.u.); under “ACATTAATGATTAGAGACCATATTGTCATCAACTATTGTACGGAGTCACCTAGTGCAG”, 30800 fluorescence intensity (a.u.).

For “TCTCCGTCCCCATCACCCTCGCAATTACTCCACCCGCCGGCGGAGTCACCTAGTGCAG”, the binding signal is 5550 fluorescence intensity (a.u.). For “TAGTGATTTGAAAATACGGGTGCAAACAATGGAGCAACAACGGAGTCACCTAGTGCAG”, the binding signal is 3560 fluorescence intensity (a.u.). The same measure for “ACTCCCTATTAATTTCCATCACCTTTACCAAACAAGATATCGGAGTCACCTAGTGCAG”: 6910 fluorescence intensity (a.u.); for “TTTGATAAAATCATAGATGTAGATTTTAATGTGATCTGAGCGGAGTCACCTAGTGCAG”: 6270 fluorescence intensity (a.u.). Under “ATGTGTATGATGTGTTTGTTTATGTGTGGACTTTATAATACGGAGTCACCTAGTGCAG” stands 3210 fluorescence intensity (a.u.); under “ATCTGATTTGATTTGATTTCGTACACCAGTAGCTTCAACCCGGAGTCACCTAGTGCAG”, 59800 fluorescence intensity (a.u.); under “GAGTAATATTCAACATTTTGATTAGAGGTTAACCGGTGTACGGAGTCACCTAGTGCAG”, 5370 fluorescence intensity (a.u.). Under “TTGATTAATTTGACGTCGATGCTACTAATAGTTAACCTTCCGGAGTCACCTAGTGCAG” stands 54200 fluorescence intensity (a.u.); under “TTAATAATTATTGTAAAATTTAATTTATATTTATTTGAATCGGAGTCACCTAGTGCAG”, 22600 fluorescence intensity (a.u.); under “TTGATTGATGGGAGTCTAACAAAGTGACAAAACTTAGCAACGGAGTCACCTAGTGCAG”, 53900 fluorescence intensity (a.u.). “TGTAATAGTGGGTTAATTAATTAGCTTGCCAGCTTCAGGGCGGAGTCACCTAGTGCAG”: the binding signal was 21900 fluorescence intensity (a.u.). The same measure for “CCAAATTCATTAAAATTAACAATAACAATTATATTTGTTTCGGAGTCACCTAGTGCAG”: 10900 fluorescence intensity (a.u.); for “ACAATGATTGATTAATGTTTGATAGTAACAGCCATGAGAGCGGAGTCACCTAGTGCAG”: 58800 fluorescence intensity (a.u.). The same measure for “TCATGTCATAAATTAAATTATTTGAAATTATTTGGTACAGCGGAGTCACCTAGTGCAG”: 13900 fluorescence intensity (a.u.).
